PubChem BioAssay AID1224921 (Broad Institute, 2016)
About 350 (25%) of roughly 1,400 compounds were called active. Inconclusive results (about 2%) are left out. How the calls were made is not given here. A selection follows. Results with a measured potency or affinity are listed apart.

Experiment: inhibitors of Clostridioides difficile proliferation – 4-point retest, confirmation (AID 1224921);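 further: plate controls were DMSO wells for no effect and levofloxacin 16 µg/mL wells for full effect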
Details: Clostridioides difficile clinical isolate growth, OD600, 24 h, stronger effect = lower value; at 30 µM unless noted

Max activity, inactive:
O=C(C[C@H]1C[C@@H]2c3cc(NC(=O)C4CCC4)ccc3O[C@@H]2[C@@H](CO)O1)NCc1ccc2c(c1)OCO2 -8.66% [at 0.5 µM]
COc1ccccc1NC(=O)N[C@@H]1CC[C@@H](CC(=O)N2CCC(Cc3ccccc3)CC2)O[C@@H]1CO -7.56%
CCS(=O)(=O)Nc1ccc2c(c1)C(=O)N(C)C[C@@H](OC)[C@H](C)CN(C(C)=O)[C@@H](C)CO2 -11.1%
C[C@@H]1CCCCO[C@H](CN(C)Cc2ccc(C(=O)O)cc2)[C@H](C)CN([C@H](C)CO)C(=O)c2cc(NC(=O)Nc3ccc4c(c3)OCO4)ccc2O1 -16.4%
C[C@@H]1CN([C@@H](C)CO)S(=O)(=O)c2ccc(C3=CCCCC3)cc2O[C@@H]1CN(C)Cc1cccnc1 23.6%
O=C(Nc1cc(F)ccc1F)N[C@@H]1CC[C@@H](CC(=O)N2CCc3ccccc3C2)O[C@H]1CO 14.6%
CNC[C@@H]1Oc2cc(C#CCOC)ccc2S(=O)(=O)N([C@@H](C)CO)C[C@H]1C -11.1% [at 8 µM]
O=C(N[C@H]1C=C[C@H](CC(=O)N2CCc3ccccc3C2)O[C@H]1CO)C1CC1 -8.59%
C[C@H]1CN([C@@H](C)CO)S(=O)(=O)c2ccc(C#CC3CCCC3)cc2O[C@H]1CN(C)Cc1cccnc1 23.6%
O=C(C[C@@H]1C[C@@H]2c3cc(NC(=O)C4CCC4)ccc3O[C@@H]2[C@H](CO)O1)NCc1cc(F)ccc1F 4.63%
Cc1ccc(-c2ccc3c(c2)O[C@@H](CN(C)Cc2ccncc2)[C@@H](C)CN([C@H](C)CO)S3(=O)=O)cc1 -8.83% [at 8 µM]
C[C@H](CO)N1C[C@H](C)[C@H](CN(C)Cc2ccncc2)Oc2cc(C3=CCCCC3)ccc2S1(=O)=O 33%
C[C@H]1CN([C@@H](C)CO)C(=O)c2ccccc2-c2ccccc2CO[C@H]1CN(C)Cc1cccc(O)c1 7.55%
C[C@H]1CN([C@@H](C)CO)C(=O)c2ccccc2-c2ccccc2CO[C@H]1CN(C)C(=O)CCN(C)C -12.8% [at 35 µM]
C/C=C/c1ccc2c(c1)O[C@H](CN(C)C(=O)Nc1ccc(C(F)(F)F)cc1)[C@@H](C)CN([C@@H](C)CO)S2(=O)=O 32.5% [at 8 µM]
C[C@H]1CN([C@@H](C)CO)C(=O)c2cc(Br)cnc2O[C@@H]1CN(C)C(=O)c1ccccc1 -20% [at 8 µM]
COc1ccc(NC(=O)Nc2cccc3c2O[C@@H](CN(C)C(=O)NC2CCCCC2)[C@H](C)CN([C@@H](C)CO)C3=O)cc1 10.1%
C[C@@H]1CN([C@@H](C)CO)S(=O)(=O)c2ccc(C#Cc3ccccc3F)cc2O[C@H]1CN(C)CC1CCOCC1 35.2%
COc1ccccc1C#Cc1ccc2c(c1)O[C@@H](CN(C)Cc1cccnc1)[C@@H](C)CN([C@@H](C)CO)S2(=O)=O 24.6%
CC(C)NC(=O)N(C)C[C@H]1OCc2ccccc2-c2ccccc2C(=O)N([C@@H](C)CO)C[C@H]1C -14.3%
COc1cccc(C(=O)Nc2ccc3c(c2)OC[C@@H](C)N(C(=O)C2CCCC2)C[C@H](C)[C@@H](OC)CN(C)C3=O)c1 -18.8% [at 8 µM]
CC(C)CC#Cc1ccc2c(c1)O[C@H](CN(C)Cc1ccncc1)[C@@H](C)CN([C@@H](C)CO)S2(=O)=O 23.1%
C[C@H](CO)N1C[C@H](C)[C@H](CN(C)Cc2ccc3c(c2)OCO3)Oc2ncc(-c3cccc(F)c3)cc2C1=O -9.89% [at 8 µM]
N#C[C@H]1[C@H](c2ccc(-c3cccc(F)c3)cc2)[C@@H](CO)N1C(=O)NC1CCCC1 28.5%
CCCC(=O)Nc1ccc2c(c1)C(=O)N(C)C[C@@H](OC)[C@@H](C)CN(Cc1ccccc1)[C@H](C)CO2 9.23%
C[C@H]1CN([C@@H](C)CO)S(=O)(=O)c2ccc(C3=CCCCC3)cc2O[C@H]1CN(C)C(=O)c1ccncc1 14.4%
N#C[C@H]1[C@@H](c2ccc(C#Cc3ccccc3F)cc2)[C@@H](CO)N1C(=O)C1CCCCC1 -9.56%
C[C@@H]1CN([C@@H](C)CO)C(=O)Cc2cc(NC(=O)C3CC3)ccc2O[C@@H]1CN(C)Cc1ccc(-c2ccccc2)cc1 49.5%
O=C(C[C@H]1CC[C@@H]2[C@H](COC[C@H](O)CN2Cc2ccc(Cl)cc2)O1)NCc1ccccc1Cl 32% [at 8 µM]
O=C(C[C@@H]1CC[C@H]2[C@@H](COC[C@@H](O)CN2Cc2ccc(Cl)cc2)O1)NCc1ccccc1Cl -28.7% [at 1.95 µM]
COc1cccc(NC(=O)N[C@H]2CC[C@H](CC(=O)N3CCCCC3)O[C@@H]2CO)c1 17.5%
C[C@@H]1CN([C@@H](C)CO)S(=O)(=O)c2ccc(C3=CCCCC3)cc2O[C@H]1CN(C)Cc1cccnc1 15.4%
CNC[C@H]1Oc2cc(C#CCC3CCCC3)ccc2S(=O)(=O)N([C@@H](C)CO)C[C@@H]1C 29.2% [at 8 µM]
CO[C@@H]1CN(C)C(=O)c2cc(NC(=O)Nc3cccc(F)c3)ccc2OC[C@@H](C)N(C)C[C@H]1C -12.5%
O=C(Nc1ccc(F)cc1)Nc1ccc2c(c1)[C@@H]1C[C@H](CC(=O)N3CCCCC3)O[C@@H](CO)[C@@H]1O2 -6.91%
CC(C)C#Cc1ccc2c(c1)O[C@@H](CN(C)Cc1ccncc1)[C@H](C)CN([C@H](C)CO)S2(=O)=O 6.91% [at 1.95 µM]
COc1cccc(NC(=O)N[C@H]2C=C[C@@H](CC(=O)NCc3ccncn3)O[C@H]2CO)c1 -10.2% [at 1.95 µM]
C[C@H]1CN([C@@H](C)CO)S(=O)(=O)c2ccc(C3=CCCC3)cc2O[C@@H]1CN(C)Cc1ccncc1 -16.8% [at 1.95 µM]
CCCN1C[C@H](C)[C@H](OC)CN(C)C(=O)c2ccc(NC(=O)c3ccc(F)cc3)cc2OC[C@@H]1C -9.18%
COc1cccc(-c2ccc3c(c2)O[C@@H](CN(C)Cc2ccncc2)[C@H](C)CN([C@H](C)CO)S3(=O)=O)c1 19.2%
CO[C@H]1CN(C)C(=O)c2cc(NC(=O)c3ccc(-c4ccccc4)cc3)ccc2OC[C@H](C)NC[C@H]1C 27.6% [at 8 µM]
O=C(Cc1ccccc1)N[C@@H]1CC[C@@H](CC(=O)N2CCOCC2)O[C@H]1CO -16.6% [at 8 µM]
O=C(Cc1ccccc1)N[C@H]1CC[C@@H](CC(=O)N2CCOCC2)O[C@@H]1CO -8.53% [at 8 µM]
CO[C@@H]1CN(C)C(=O)c2cc(NC(=O)Nc3ccccc3F)ccc2OC[C@@H](C)N(CCC(F)(F)F)C[C@H]1C 10.2%
CC(C)C(=O)Nc1ccc2c(c1)C(=O)N(C)[C@H]1CC[C@@H](CC(=O)NCc3ccccc3F)O[C@@H]1CO2 -12.2% [at 8 µM]
CNC[C@@H]1Oc2ncc(-c3ccc(OC)cc3)cc2C(=O)N([C@H](C)CO)C[C@H]1C 28.1%
CO[C@@H]1CN(C)C(=O)c2ccc(NC(=O)c3ccccc3F)cc2OC[C@@H](C)N(CC2CC2)C[C@H]1C -10.7% [at 1.95 µM]
CCCC(=O)Nc1ccc2c(c1)C(=O)N(C)C[C@H](OC)[C@@H](C)CN(Cc1ccccc1)[C@@H](C)CO2 22.4%
C[C@H]1CN([C@@H](C)CO)C(=O)c2cc(C3=CCCCC3)cnc2O[C@@H]1CN(C)C(=O)c1cccc(F)c1 21.2%
CC(=O)N(C)C[C@H]1Oc2ncc(-c3ccc(C(=O)N(C)C)cc3)cc2C(=O)N([C@@H](C)CO)C[C@H]1C -3.53% [at 1.95 µM]
O=C(Cc1ccccc1)N[C@@H]1CC[C@H](CC(=O)N2CCOCC2)O[C@H]1CO -12.9%
O=C(Cc1ccccc1)N[C@H]1CC[C@H](CC(=O)N2CCOCC2)O[C@@H]1CO -10.8%
CCC(=O)N(C)C[C@H]1Oc2ncc(-c3ccc(C(=O)N(C)C)cc3)cc2C(=O)N([C@H](C)CO)C[C@@H]1C 21.8% [at 8 µM]
COCC(=O)Nc1ccc2c(c1)OC[C@@H](C)N(C(=O)c1ccccc1F)C[C@H](C)[C@@H](OC)CN(C)C2=O -10.4% [at 35 µM]
Cc1ccccc1-c1ccc2c(c1)O[C@H](CN(C)Cc1ccncc1)[C@@H](C)CN([C@@H](C)CO)S2(=O)=O 7.76%
C[C@H]1CN([C@@H](C)CO)S(=O)(=O)c2ccc(C#CC3CCCCC3)cc2O[C@@H]1CN(C)Cc1cccnc1 26.3% [at 1.95 µM]
C/C=C/c1cnc2c(c1)C(=O)N([C@@H](C)CO)C[C@H](C)[C@@H](CN(C)Cc1ccc(F)cc1)O2 -8.42% [at 8 µM]
CC(C)CC#Cc1ccc2c(c1)O[C@@H](CN(C)C(=O)C1CCCCC1)[C@@H](C)CN([C@@H](C)CO)S2(=O)=O 27.1%
O=C(Nc1ccc2c(c1)[C@H]1C[C@@H](CC(=O)N3CCc4ccccc4C3)O[C@@H](CO)[C@H]1O2)c1ccc2c(c1)OCO2 -27.9% [at 8 µM]
CCCC#Cc1ccc2c(c1)O[C@@H](CN(C)Cc1cccnc1)[C@@H](C)CN([C@H](C)CO)S2(=O)=O 35.5%
